# Experimental data as given in PubChem BioAssay (NCI).
# The panel holds about 83,000 compounds, 20% with a hit somewhere; the sample as a whole holds those more often.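 Method: cells in 96-well plates; compound added at one concentration; 48 h incubation; percent growth measured; values under 10 scored active.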 Unmarked numbers belong to inactive results. The source made the active and inactive calls.
# How the values were obtained:
# Assay in all cases: NCI-60 one-dose screen, 48 h (100 = growth as untreated, 0 = no growth, -100 = all killed)
# Settings in all cases: 10 µM unless noted
# HCT-15 colon = test system: HCT-15 colon
# HT29 colon = test system: HT29 colon
# SNB-75 CNS = test system: SNB-75 CNS
# SNB-19 CNS = test system: SNB-19 CNS
# U251 CNS = test system: U251 CNS
# PC-3 prostate = test system: PC-3 prostate
# SK-MEL-5 melanoma = test system: SK-MEL-5 melanoma
# UACC-62 melanoma = test system: UACC-62 melanoma
# LOX IMVI melanoma = test system: LOX IMVI melanoma
# SK-MEL-28 melanoma = test system: SK-MEL-28 melanoma
Compound,growth (HCT-15 colon),growth (HT29 colon),growth (SNB-75 CNS),growth (SNB-19 CNS),growth (U251 CNS),growth (PC-3 prostate),growth (SK-MEL-5 melanoma),growth (UACC-62 melanoma),growth (LOX IMVI melanoma),growth (SK-MEL-28 melanoma)
Nc1c(C(=O)c2ccc(Cl)cc2)sc(Nc2ccccc2)c1-c1nc2ccccc2s1,39.7%,17.9%,18.1%,62.1%,4.94% (active),10.3%,55.1%,7.88% (active),17.8%,42.6%
c1ccc(Cn2cc3c(c2)-c2nc(Nc4ccccc4)ncc2CC3)cc1,116% [100 µM],117% [100 µM],63.7% [100 µM],84.1% [100 µM],69.1% [100 µM],72.8% [100 µM],79.4% [100 µM],82.7% [100 µM],85.6% [100 µM],92.5% [100 µM]
CC(=O)OCC(=O)O[C@@H]1C[C@]2(C(C)C)O[C@@]1(C)[C@@H]1CC[C@@H](C)[C@H]1[C@@H]2OC(=O)/C=C/c1ccccc1,81.4%,82.3%,62.3%,86.6%,74.7%,58.6%,74.4%,81%,90.2%,102%
COc1ccc(/C=C\c2cc(OC)c(OC)c(OC)c2)cc1OCC(=O)Nc1nc2ccccc2s1,23%,1.98% (active),30.3%,43.8%,13.9%,31.1%,-64% (active),28%,11.5%,65.4%
N#Cc1nn(-c2ccccn2)c(N)c1C#N,102%,86.4%,87.3%,101%,103%,95.4%,104%,99.1%,101%,105%
NCCCCCNc1noc(Cc2c[nH]c3cc(Br)ccc23)n1,35.7%,3.86% (active),0.268% (active),46.2%,11.7%,9.96% (active),9.74% (active),22.6%,34.9%,40.2%
CN1CCN(Cc2ccc(NC(=O)c3cc(C#Cc4cnc(N)c5ncccc45)n(C)n3)cc2C(F)(F)F)CC1,58.4%,91.4%,142%,103%,38.5%,98.9%,93.6%,100%,91.5%,100%
COc1ccc(C2=NN3C(C2)c2cc(Br)ccc2OC3c2ccncc2)cc1 (stereo not given),73.1%,109%,78.8%,81.4%,75.3%,63.2%,93.2%,71.5%,62%,105%
O=C(Cn1cc(CSc2nc3ccccc3o2)nn1)Nc1ccc([N+](=O)[O-])cc1,106%,93.9%,79.4%,96.3%,97.9%,92%,99.1%,68.5%,94.5%,105%
C=C(C)[C@@H]1CC[C@]2(C(=O)NC(C)=O)CC[C@]3(C)[C@H](CC[C@@H]4[C@@]5(C)CCCNC(C)(C)[C@@H]5CC[C@]43C)[C@@H]12,-33.2% (active),-5.24% (active),52%,58.3%,-41.6% (active),27.4%,-94.5% (active),81.6%,-81.8% (active),-88.4% (active)
CC1=C([Se]CC(OC(=O)[C@@H](CO)NC(=O)OC(C)(C)C)C(=O)NCCCCCC(=O)OCc2ccccc2)C(=O)c2ccccc2C1=O (stereo not given in full),-45.8% (active),-67.5% (active),-99.6% (active),-87% (active),-85.8% (active),-72.6% (active),-89.9% (active),-76% (active),-76.6% (active),-89.1% (active)
CC(C)c1nc(N(C)S(C)(=O)=O)nc(-c2ccc(F)cc2)c1/C=C/C(=O)C[C@@H](O)CC(=O)O,108%,85.6%,91.4%,105%,105%,97.6%,105%,99.5%,101%,112%
CCOC(=O)c1ccc2c(c1)[n+](=O)c(C(C)=O)c(C(F)(F)F)n2[O-],-36% (active),-0.876% (active),25.6%,17.4%,6.13% (active),-45.7% (active),-94.3% (active),2.99% (active),-59.7% (active),27.9%
C=CCOC(=O)C1=C(C)N(CC)C(=O)N(CC)C1c1c(Cl)n(C)c2ccccc12 (stereo not given),78.4%,82.3%,81.6%,75.6%,88.3%,50.4%,96.5%,59.4%,52.8%,99.2%
Oc1cccc(-c2nc(-c3n[nH]c(=S)n3-c3ccccc3)cc3c2[nH]c2ccccc23)c1,20.3%,6.61% (active),-11.5% (active),24.2%,14%,30%,9.76% (active),32%,8.16% (active),31.4%
CC(C)C(=O)Nc1ncc(C(=O)NCCN(Cc2ccccc2)C(=O)c2ccc(S(=O)(=O)Nc3ccccc3)cc2)s1,96.6%,104%,78.3%,97.1%,97.4%,94.3%,90.8%,89.6%,104%,98.4%
CC/C(=C(/c1ccc(Cl)cc1)c1ccc(OCCN(CC)CC)cc1)c1ccc(OC)cc1,16.7%,-3.6% (active),97.2%,69.5%,33.5%,33.9%,46.1%,72.8%,42.3%,56%
O=C1CCc2c(sc3[nH]c(=S)n(-c4cc(C(F)(F)F)cc(C(F)(F)F)c4)c(=O)c23)C1,-42.9% (active),0.73% (active),-8.04% (active),15.1%,-22.4% (active),-38.4% (active),-88.9% (active),-12.9% (active),1.59% (active),-16.8% (active)
COC(=O)c1nc(-c2ccc(C)cc2)oc1N1CCOCC1,84.8%,86.8%,84.6%,94.9%,100%,110%,103%,88%,107%,104%
Cc1c(Cl)cccc1NC(=O)c1sc2nc3c(cc2c1N)CCCC3,24.1%,8.28% (active),29.6%,32.6%,21%,42.1%,31%,17.3%,39.1%,68.6%
O=C(/C=C/c1ccc(Cl)cc1)c1ccc(-n2cc(CN3CCN(c4cc5c(cc4F)c(=O)c(C(=O)O)cn5C4CC4)CC3)nn2)cc1,95.8%,78.2%,91.6%,84.1%,68.6%,89%,81.6%,74.6%,56.9%,85.4%
CN1CCN(Cc2ccc(NC(=O)c3cncc(C#Cc4cnc(N)c5ccc(C#N)cc45)c3)cc2C(F)(F)F)CC1,-82.4% (active),-32.4% (active),-20% (active),25.8%,3.03% (active),27.4%,-93.2% (active),-51.8% (active),-95.8% (active),-81% (active)
NC(=N\N=C/c1ccc(Cl)cc1Cl)/C(N)=N\N=C/c1ccc(Cl)cc1Cl,82.9%,52.5%,8.06% (active),69.8%,36.2%,89.2%,108%,94.9%,74%,110%
CCOC(=O)C1=C(C)N(C)C(=O)N(C)C1c1ccccc1 (stereo not given),102%,97.8%,79.2%,93.8%,99.3%,92.7%,93.3%,86.7%,96.1%,124%
O=C(NC1CCCCCC1)c1ccc2c(=O)n3c(nc2c1)CCCCC3,80.4%,87.3%,62.9%,102%,99.7%,92.2%,94.9%,93.6%,96.1%,108%
Cc1csc(Nc2nc(-c3cccc(Cl)c3)nc(C(Cl)(Cl)Cl)n2)n1,53.9%,2.7% (active),3.48% (active),39.9%,19.9%,39.7%,88.8%,74.2%,91.1%,39.5%
